Results: ChEMBL document CHEMBL4513216, “Probing the Open Global Health Chemical Diversity Library for Multistage-Active Starting Points for Next-Generation Antimalarials” (ACS Infect Dis, 2020)
The whole screen tested about 68,000 compounds, of which about 2,700 (4%) showed an effect of 50% or more. For the sample, strong results were picked, then their nearest neighbours and some compounds at random.

Tested on: Plasmodium berghei
Experiment: Screen against P. berghei liver stage (PbLuc), transformed with Luciferase, at 2uM
Format: functional, HepG2
Conditions: tested at 2 uM

Row | SMILES | INHIBITION [%]
1 | Cc1ccc2c(c1)SCC(=O)N2CC(=O)N1CCC[C@H]1c1nc(C)no1 | 22
2 | CN(C)c1nc2c(c(=O)[nH]1)CCN(C(=O)c1cccc3nccnc13)C2 | -16.93
3 | CN(Cc1ccc(F)cc1)CC1(O)CCN(C(=O)c2ccsc2)C1 (stereo unspecified) | 47.4
4 | CC(c1ccco1)N(C(=O)COc1ccc(C#N)cc1)C1CC1 (stereo unspecified) | 41.03
5 | Cc1nnc(NC(=O)NC2CCCc3c2cnn3CCO)s1 (stereo unspecified) | 53.57
6 | O=C(COc1cccc(Cl)c1)N1CCOCC(O)(CN2CCCC2)C1 (stereo unspecified) | 52.1
7 | O=C(NCc1ccnc(OCC(F)(F)F)c1)NCC1CCOC1 (stereo unspecified) | -3.72
8 | CCC(C)(C)NC(=O)CN1C=Nc2ccccc2S1(=O)=O | 51.94
9 | C[C@H]1C[C@H]2CN(S(=O)(=O)c3ccc(F)cc3)CC[C@@H]2O1 | -21.77
10 | CCc1cc(CNC(=O)NCC(c2ccco2)N2CCCC2)[nH]n1 (stereo unspecified) | 42.11
11 | CCN(Cc1ccncc1)CC1(O)CCN(C(=O)c2ccccc2C)C1 (stereo unspecified) | 44.07
12 | CC(=O)N1CCN(C(=O)C[C@@H]2C[C@@H](C(C)C)[C@H](CC#N)C=C2C)CC1 | 46.32
13 | Cn1cc(CN2CC[C@@H](NS(C)(=O)=O)[C@@H]2Cc2cccnc2)cn1 | -28.13
14 | c1coc(-c2nnc(CN3CCCC(CN4CCCCCC4)C3)o2)c1 (stereo unspecified) | -22.43
15 | CNc1cncc(C2CCCN2c2cc(C)ncn2)n1 (stereo unspecified) | 5.15
16 | CCn1c(O)c(C(C)=O)c2cc(C)ccc21 | 30.48
17 | c1cnc(N2CC3(CCN(C4CCOCC4)CC3)c3ccccc32)nc1 | -23.45
18 | COCCn1cncc1CN1CCCC(C(=O)Cc2ccccc2)C1 (stereo unspecified) | 58.09
19 | CCC(CC)N(Cc1ccc2c(c1)OCO2)C(=O)c1ccc(=O)n(C)c1 | -55.13
20 | COc1ncnc(N(C)C)c1NC(=O)Cc1cc(F)ccc1F | -73.79
21 | Cc1cccc(CN2CCC3(CCCN(C(=O)N(C)C)C3)C2=O)n1 (stereo unspecified) | 51.81
22 | CN(C)C(C(=O)N1CCN(CCn2cccc2)CC1)c1cccc(F)c1 (stereo unspecified) | 69.67

Row | SMILES | INHIBITION [%]
23 | COc1cccc(C(=O)N2CC[C@@H]3[C@H](CC2)N(C)CCS3(=O)=O)c1 | -14.21
24 | COc1cc(N2CCC3(CCN(Cc4nccs4)CC3)C2)ncn1 | 7.71
25 | c1ccc(-c2nc(CN3CCOC(Cn4cncn4)C3)cs2)cc1 (stereo unspecified) | 31.57
26 | Cc1ncc2c(n1)CN(Cc1nnc(-c3ccccc3)o1)CC2 | 33.5
27 | Cn1c(C2CCCN2C(=O)CN2CSCC2=O)nc2ccccc21 (stereo unspecified) | -73.81
28 | Cn1cc(C[C@H]2[C@@H](OCC3CC3)CCN2C(=O)c2ccc[nH]2)cn1 | -1.33
29 | CCc1nc(C)c(C(=O)N(C)Cc2cnc3ccccn23)o1 | 52.81
30 | Cc1nc(NC(=O)c2c3c(nn2C2CCS(=O)(=O)C2)CCC3)sc1C (stereo unspecified) | 20.76
31 | COCCCN1CC2(CCC1=O)CCN(Cc1cc(C)no1)CC2 | -7.23
32 | CCC(=O)N1CCCC(Cn2cc(-c3ccc(F)cc3)nn2)C1 (stereo unspecified) | -27.82
33 | CN(Cc1ccncn1)C(=O)CCc1[nH]nc2c1CCCC2 | -2.31
34 | CCn1cc(S(=O)(=O)NC2CCCN(CCCc3ccccc3)C2)cn1 (stereo unspecified) | 7.21
35 | CC(CO)N(C)C(=O)c1cn(-c2ccc(Br)cc2)cn1 (stereo unspecified) | -33.03
36 | COC(=O)c1cc(C(=O)N2CCC(C)CC2)n(-c2ccccc2)n1 | 35.23
37 | CCOCC1CN(Cc2cnn(C)c2)Cc2c1cnn2CC (stereo unspecified) | -8.04
38 | Cn1cc(CCNC(=O)NC2CCS(=O)(=O)C2)cn1 (stereo unspecified) | 0.3
39 | Cc1ncsc1C(=O)N(C)CCc1ccncc1 | -3.38
40 | O=C(Cn1nc(C(F)(F)F)c(Br)c1C1CC1)N1CCOCC1 | 6.33
41 | O=C(NCC1(Sc2ccccc2)CC1)c1c[nH]nn1 | 66.4
42 | COCC1CC2(CCN(Cc3ccccn3)CC2)CN1c1ncccn1 (stereo unspecified) | -23.78
43 | O=C(C1CCOC1)N1CCN(Cc2ccc3c(c2)CCO3)CC1 (stereo unspecified) | 47.87
44 | CN(Cc1nnc2n1CCC2)C(=O)Cc1ccc2c(c1)CCC2 | -9.49

Row | SMILES | INHIBITION [%]
45 | O=C(NCc1ccccn1)[C@@H]1CC[C@@H]2[C@@H](CCN2c2ncc(F)cn2)O1 | 21.77
46 | Cc1nc2ccc(-n3ncnc3[C@@H]3CCCN3S(C)(=O)=O)cc2s1 | -35.1
47 | CCOc1ccc(Cl)c(C(=O)N(C)C)n1 | -23.4
48 | Cc1ncc(CNCCO)c2cc(C(=O)c3ccc(Br)cc3)oc12 | 29.19
49 | Cc1cccc2c1nc(COCC(=O)O)n2-c1cnc(N)cn1 | -15.37
50 | Cc1noc(-c2ccc(Oc3cccc(CN4CCCC4)c3F)nc2)n1 | -9.95
51 | Cc1cnn(CCNCc2nc(-c3ccccc3Cl)no2)c1 | 73.05
52 | CC(c1ccc(S(C)(=O)=O)cc1)N(C)C(=O)c1ccccc1I (stereo unspecified) | 6.85
53 | Cc1nnc(CSc2ccccn2)o1 | -43.6
54 | O=C(O)[C@]12CCCN(Cc3ccsc3)C[C@H]1CN(c1ncccn1)C2 | 53.55
55 | CCc1n[nH]c(C2CN(C(=O)c3cnc(C)nc3CC)CCO2)n1 (stereo unspecified) | 39.07
56 | COc1ccc(CN2CCO[C@@H]3C[C@@H](C(=O)NC(C)C)C[C@H]32)cc1 | 3.72
57 | CC(C)COC(C)C(=O)NCCNS(C)(=O)=O (stereo unspecified) | 52.74
58 | Cn1nc(-c2cccs2)cc1[C@H]1CN2CC[C@H]1C[C@@H]2CNS(C)(=O)=O | 40.83
59 | Cc1cc(C(=O)N2CCN(c3nc4c(C(C)C)cccc4s3)CC2)no1 | 23.65
60 | O=C(Cn1ccnc1)N(CCO)CCSc1ccc(Cl)cc1 | 56.21
61 | CS(=O)(=O)Cc1cc(F)ccc1NCc1nnsc1Cl | -13.68
62 | O=C(c1ccccc1)N1CCC2(CC1)CNc1c(F)cccc12 | -27.31
63 | COc1ncccc1CNC(=O)c1cc(F)cc(Br)c1 | 58.69
64 | CN(C)C(=O)CN1CCOCC2(CCN(CC3CCOCC3)CC2)C1 | 12.68
65 | Cc1cc(NC(=O)NCC(C)N2CCOCC2)n(C)n1 (stereo unspecified) | 25.53
66 | O=C(c1cncc(NCC2COc3ccccc3C2)n1)N1CCCCC1 (stereo unspecified) | 31.05

Row | SMILES | INHIBITION [%]
67 | Cc1ncc(CN2CCN(c3ccc4nncn4n3)C(C)C2)s1 (stereo unspecified) | 64.71
68 | COCCN1CCO[C@H]2CCN(C(=O)c3cccs3)CC[C@@H]21 | 34.19
69 | O=c1ccc2c(n1Cc1cccnc1)CCN(Cc1ccoc1)CC2 | 0.13
70 | Cc1cnn(CC2CCCCN2CC(=O)Nc2nc(C)cs2)c1 (stereo unspecified) | 67.69
71 | Cc1nn(C)cc1Cn1c(=O)c(C)nc2ccccc21 | 21.57
72 | COCCCC(=O)Nc1cc(Cl)c(Cl)cn1 | 66.26
73 | Cc1nn(C)c(C)c1-c1cnc(C2CCCN(S(C)(=O)=O)C2)cn1 (stereo unspecified) | 51.15
74 | O=C(CC1CCc2ccccc21)NC1(C(=O)O)CCOCC1 (stereo unspecified) | 0.54
75 | Cc1ccc(C)c(NC(=O)Cn2nc(C)c(C#N)c2N)c1 | -15.17
76 | Cc1cnc2n(c1=O)CC(C(=O)NCc1ccccc1Cl)CS2 (stereo unspecified) | 39.58
77 | c1ccc(OCC2CC2)c(CNC2CCc3ncnn3C2)c1 (stereo unspecified) | 54.2
78 | CC(C)N1CCO[C@@H]2CN(C(=O)Cc3cccs3)CC[C@@H]2C1 | -7.26
79 | COCC(=O)N1CCO[C@H]2[C@H](OC)CC[C@@H]21 | 7.86
80 | COc1ccc(C[C@H]2CN(C(=O)c3ccn(C)n3)CC[C@H]2OC)cc1 | 15.57
81 | O=C(c1cncs1)N1CCC(Cc2cnc3[nH]ccc3c2)CC1 | -11.64
82 | Cc1ncc(CN(C)C(=O)Nc2cccc(C(=O)N3CCOCC3)c2)s1 | 15.68
83 | CCCc1cc(CN(C)C2CSCCSC2)n[nH]1 | -71.03
84 | O=C1NC2(CCN(C(=O)c3ccccc3)CC2)CC1c1cccnc1 (stereo unspecified) | -51.9
85 | Cc1cccc(CN2CCc3nnc(CN4CCCC4=O)n3CC2)n1 | -43.47
86 | O=C([C@@H]1CCO[C@@H]2CCN(CC3CC3)C[C@H]21)N1CCCCO1 | 57.07
87 | Cc1[nH]/c(=N\C(=O)c2csc(NC3CCCC3)n2)sc1C | 34.93
88 | CS(=O)(=O)N1C[C@H]2CN(CC3CC3)C(=O)[C@H]2C1 | -30.69

Row | SMILES | INHIBITION [%]
89 | COCC(=O)N1CCN(C(C)=O)C[C@@H]1C(=O)OC | 23.53
90 | CC[C@H]1N(Cc2ccco2)CCC[C@]12CCC(=O)N2C | 23.26
91 | NC(=O)Nc1cccc(CNC(=O)CCCc2ccccc2)c1 | 3.01
92 | c1ccc(COCC2CN(Cc3ccsc3)Cc3nccn3C2)nc1 (stereo unspecified) | 59.88
93 | O=C(CSc1ccccc1F)NS(=O)(=O)c1ccc2c(c1)OCCO2 | 12.81
94 | c1cc(-c2cnc(C3CCNCC3)cn2)n[nH]1 | 66.18
95 | c1cnnc(N2CCCC2CNCc2cccs2)c1 (stereo unspecified) | 23.86
96 | Cc1ccc(OCC(C)NS(C)(=O)=O)cc1 (stereo unspecified) | 41.84
97 | Cc1cc(S(=O)(=O)N2CCCN3CCCC3C2)ccc1F (stereo unspecified) | 6.07
98 | Cc1ccc(CNC(=O)Cn2c(=O)c3cccnc3n2C)cc1F | 16.93
99 | CC/C(C)=C/CCN1CCN(C)C2(CCNC(=O)CC2)C1 (stereo unspecified) | 20.2
100 | CCc1c(C(=O)O)nnn1-c1ccc(C)cc1C | -54.75
101 | Cc1nn(Cn2ccc(C(=O)N3CCCCCC3)n2)c(C)c1Cl | 7.68
102 | CCc1cnc(CN(C(C)=O)C2CCN(CCc3ccccn3)C2)o1 (stereo unspecified) | 35.65
103 | O=C(Nc1ncn(CC(=O)N2CCCCCC2)n1)C1CCCC1 | 35.23
104 | COCCCNC(=O)CN(C)C(=O)c1cc(C)ccc1N(C)C(C)C | -61.5
105 | CCc1ncc(CN2C[C@@H]3CC[C@H]2CN(C(=O)C2CCC2)C3)cn1 | 12.3
106 | CCOc1ccc(S(=O)(=O)N(CCOC)Cc2ccoc2)cc1F | 21.37
